# Screens from PubChem BioAssay.
# HP1b chromo inh = blocks HP1-beta chromodomain binding to methylated histone tails | P83916 | AlphaScreen HP1-beta / biotin-H3K9me3 peptide binding | Potency, µM (highest dose often 114 µM), for inactives: at the highest dose activity change, negative = inhibition, hits mostly inhibitors | actives 0.56% (n = 390,000); note: nearly all actives have a fitted effect of over 70% in size
#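 HP1-beta protein (50 nM final) preincubated 30 min at room temperature with biotinylated H3(1-18)K9me3 peptide (50 nM) in PBS pH 7.4, 0.01% Tween-20, then compound added for 30 min. AlphaScreen streptavidin donor/nickel chelate acceptor beads (10 ug/mL final), 30 min dark, luminescence read.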
# G9a inh = inhibitors of human histone lysine methyltransferase G9a. actives 8.8% (n = 350,000). G9a H3K9 monomethylation, AlphaScreen, 2 h. Q96KQ7. AID 504332. Potency, µM (series often up to 102 µM), for inactives: at the highest dose activity, negative = inhibition, actives largely listed as inhibitors; note: % is set by controls: 0 for no effect and ±100 for the full control effect; nearly all actives have a fitted effect of over 75% in size
#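 AlphaScreen read-out: biotin-H3K9 peptide (500 nM) methylation by 20 nM enzyme with 20 uM SAM, 2 h at room temperature after 15 min compound preincubation; anti-monomethyl H3K9 antibody plus donor/acceptor beads, 10 min dark.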
# BAZ2B block = BAZ2B (human) inhibition; actives 4.4% (n = 360,000); AlphaScreen BAZ2B-H3K14Ac peptide displacement; Potency, µM (doses to about 114 µM), without a hit: at the highest dose activity change, negative = inhibition, most hits filed as inhibitors; Q9UIF8; note: % is set by controls: 0 for no effect and ±100 for the full control effect; nearly all actives have a fitted effect of over 60% in size
#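 Complex of BAZ2B and biotin-H3K14Ac (50 nM apiece) forms over 30 min at RT, then faces library compounds up to 110 uM for another 30 min; AlphaScreen beads added, 20 min dark incubation, luminescence read.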
# JMJD2A Tudor = JMJD2A Tudor domain (human) inhibition | O75164 | AlphaScreen JMJD2A-Tudor / H3K4me3 peptide binding | Potency, µM (doses to about 114 µM), without a hit: at the highest dose activity change, negative = inhibition, most hits filed as inhibitors | actives 4.4% (n = 390,000); note: % is set by controls: 0 for no effect and ±100 for the full control effect; nearly all actives have a fitted effect of over 50% in size
# Target sequence (O75164 whole entry, looked up, the tested form may be a part): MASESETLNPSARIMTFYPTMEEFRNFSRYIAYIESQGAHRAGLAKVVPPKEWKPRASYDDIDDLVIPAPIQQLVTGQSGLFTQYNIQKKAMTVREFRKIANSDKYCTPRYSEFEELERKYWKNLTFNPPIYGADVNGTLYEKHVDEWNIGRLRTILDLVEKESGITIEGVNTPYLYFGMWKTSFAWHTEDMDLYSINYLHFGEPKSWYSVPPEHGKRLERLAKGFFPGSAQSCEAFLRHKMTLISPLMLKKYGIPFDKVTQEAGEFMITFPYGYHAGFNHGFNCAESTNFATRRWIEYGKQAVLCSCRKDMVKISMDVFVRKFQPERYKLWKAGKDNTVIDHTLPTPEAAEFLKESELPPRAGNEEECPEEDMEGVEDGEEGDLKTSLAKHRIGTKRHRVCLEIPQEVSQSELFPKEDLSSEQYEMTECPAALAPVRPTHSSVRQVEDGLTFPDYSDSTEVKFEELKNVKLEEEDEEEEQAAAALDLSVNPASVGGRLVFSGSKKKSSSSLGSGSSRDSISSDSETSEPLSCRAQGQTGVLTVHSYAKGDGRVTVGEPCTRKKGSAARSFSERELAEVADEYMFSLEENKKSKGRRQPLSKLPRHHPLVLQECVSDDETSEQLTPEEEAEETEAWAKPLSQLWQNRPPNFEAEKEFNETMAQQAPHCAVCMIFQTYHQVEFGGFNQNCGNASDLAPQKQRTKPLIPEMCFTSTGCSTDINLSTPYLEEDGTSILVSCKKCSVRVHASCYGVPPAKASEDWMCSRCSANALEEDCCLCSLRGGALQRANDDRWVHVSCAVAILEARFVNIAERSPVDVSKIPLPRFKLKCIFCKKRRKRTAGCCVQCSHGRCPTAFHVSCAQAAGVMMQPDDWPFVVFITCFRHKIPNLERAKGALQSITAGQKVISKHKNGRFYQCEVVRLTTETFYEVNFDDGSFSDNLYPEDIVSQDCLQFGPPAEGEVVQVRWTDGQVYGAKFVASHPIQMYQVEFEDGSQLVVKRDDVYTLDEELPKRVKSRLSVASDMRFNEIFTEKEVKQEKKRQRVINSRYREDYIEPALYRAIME
# L3MBTL1 inh = L3MBTL1 (human) inhibition; Q9Y468; AlphaScreen L3MBTL1–H3K9me1 peptide binding; Potency, µM (top dose mostly 57.1 µM), for the others: at the highest dose activity, negative = inhibition, actives largely listed as inhibitors; actives 0.66% (n = 230,000); AID 485360; note: % is set by controls: 0 for no effect and ±100 for the full control effect; nearly all actives have a fitted effect of over 60% in size
#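 L3MBTL1 50 nM + b-AHA-H3(1-15)K9me1 75 nM, 30 min RT; compound added, 30 min RT; streptavidin donor/Ni-chelate acceptor beads 10 ug/mL each final, 30 min RT dark; AlphaScreen read.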
# Sfp inh = Sfp phosphopantetheinyl transferase inhibition; Q9F4F7; Biochemical Sfp PPTase activity, qHTS; Potency, µM, for inactives: largest response in the series, negative = inhibition, actives largely listed as inhibitors; actives 3.5% (n = 310,000);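 note: the enzyme is Sfp with the accession as filed and its product quenches rhodamine fluorescence; 0% = enzyme reaction without inhibitor and -100% = no enzyme wells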
#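 With Hepes-Na pH 7.6 buffer containing 10 mM MgCl2, Sfp (15 nM) modified BHQ-2-YbbR (12.5 uM) using rhodamine-CoA (5 uM). Two reads 30 minutes apart at 525/598 nm yielded each well's rate.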
# * marks the source's active call; other numbers are inactive results; ? = inconclusive; . = not tested or not shown; ! = not confirmed by another sample; [ ] = dose if it differs, or a comment. Most compounds without a hit are left out; they make up all but 12% or so of the library. Calls come from the whole dose curve; as a rule, active = well fitted curve in the direction sought with a large enough effect; inconclusive = small, poorly fitted or top-dose-only effect, or another doubt; inactive = no such curve, though single readings can be large; an effect the other way counts as inactive or inconclusive. Potency is the fitted concentration of half-maximal effect.
SMILES,HP1b chromo inh,G9a inh,BAZ2B block,JMJD2A Tudor,L3MBTL1 inh,Sfp inh
CCOc1ccc(-c2nn(-c3ccccc3)cc2C2NC(=O)NC(C)=C2C(=O)OC(C)C)cc1C (stereo unspecified),3.4%,-48.3%[59 µM],-19.9%,?,.,.
CS(=O)(=O)Nc1cccc(C2=NN(S(=O)(=O)c3ccc(F)cc3)C(c3cccs3)C2)c1 (stereo unspecified),-5.3%,-18.4%[59 µM],-4.7%,79.4µM*,-0.3%,4.3%
O=C(C1CCN(S(=O)(=O)c2ccccc2)CC1)N1CCCCC1,14.0%,26.6%,-10.6%,8.1%,.,2.0%
c1ccc(Cc2ccc(OCCN3CCOCC3)cc2)cc1,20.2%,-9.4%,-24.6%,-24.5%,-3.3%,-5.6%
CCOC(=O)C1=C(CSc2nc(-c3ccccc3)ccc2C#N)OC(N)=C(C#N)C1c1ccccc1 (stereo unspecified),38.8%,?,-2.1%,-11.7%,.,-28.0%
O=C1C2CCCN2C(c2ccccc2)N1c1ccc(F)cc1 (stereo unspecified),67.4%,-20.8%,-3.4%,-2.1%,-1.4%,-4.8%
CN(C)CC(=O)c1ccc(-c2ccccc2)cc1,35.2%,31.6µM*,.,-19.7%,-7.3%,?
O=C(C1CC(=O)N(c2ccccc2)C1)N1CCC(c2nc3ccccc3[nH]2)CC1 (stereo unspecified),28.4%,44.7µM*,-2.5%,-14.4%,5.7%,.
O=C1c2ccccc2C(=O)N1c1cccc2ccncc12,.,.,.,-22.4%,.,.
CC(c1ccccc1)N1C(=O)/C(=C/c2ccncc2)SC1=S (stereo unspecified),?,28.2µM*,15.8µM*,15.8µM*,?,-29.8%
Cc1ccc(S(=O)(=O)c2c(N)n(CCCO)c3nc4ccccc4nc23)cc1,45.4%,17.3%,56.2µM*,-1.8%,.,-7.7%
Cc1cc(NC2=CC(=O)C(=O)c3ccccc32)no1,3.1%,.,.,-17.4%,.,.
CC(=Nc1ccccc1)C1=C(O)CCCC1=O,0.9%,?,4.2%,25.1µM*,8.7%,14.5%
COC(=O)C(C)(N)Cc1ccc(O)cc1 (stereo unspecified),21.2%,25.1µM*!,9.6%,-19.4%,1.9%,.
CN(C)CCCNC(=O)C(=O)NCC1OCCN1S(=O)(=O)c1cccs1 (stereo unspecified),23.4%,.,-5.1%,-6.9%,.,79.4µM*
C=CCOc1c(Br)cc(CNc2ccc(NC(=O)C(C)C)c(OC)c2)cc1OCC,-2.2%,6.31µM*,21.6%,?,-1.5%,?
COc1ccccc1Nc1nc(NCc2ccco2)c2ccccc2n1,10.8%,50.1µM*,?,-31.3%,-6.6%,-29.1%
O=C(CN1C(=O)COc2ccc(S(=O)(=O)N3CCCC3)cc21)NCCc1ccc(Cl)cc1,42.6%,3.3%[59 µM],-2.6%,-15.3%,.,.
Cc1cc(Cl)ccc1OCC(=O)N(Cc1ccc(N(C)C)cc1)CC1CCCO1 (stereo unspecified),?,17.8µM*,11.2µM*,28.2µM*,.,.
CCCCNC(=O)c1c(-c2ccccc2)c(-c2ccccc2)nn(C)c1=O,23.8%,-46.0%[59 µM],-2.1%,-6.9%,.,.
CN(C)S(=O)(=O)N1CCC(n2cnc3cccnc32)CC1,36.9%,0.4%[59 µM],-0.1%,-1.0%,.,.
COc1ccc(-c2nn(-c3ccccc3)cc2C2CC(c3cccs3)=NN2C(=O)CCCC(=O)O)cc1 (stereo unspecified),17.8%,?,79.4µM*,-15.3%,.,-12.0%
CN(CCc1ccccn1)c1ccccc1,-20.1%,.,.,-29.0%,.,.
Cc1cc2nc3c(=O)[nH]c(=S)[nH]c3nc2cc1NC(=O)C(F)(F)F,11.4%,28.2µM*,-38.2%,-10.3%,.,79.4µM*
Cc1ccc(CN2C(=O)CN(C3CCC(C)CC3)C(=O)C2c2ccc(F)cc2)cc1 (stereo unspecified),27.3%,29.2%[59 µM],12.1%,-13.8%,.,.
SMILES,HP1b chromo inh,G9a inh,BAZ2B block,JMJD2A Tudor,L3MBTL1 inh,Sfp inh
CCCCC[C@H](O)/C=C/C=C\C=C\C=C\[C@@H](O)[C@@H](O)CCCC(=O)O,.,28.0%[59 µM],.,.,.,21.8%
COc1ccc(CCNC(=O)CCc2c(C)nc3c(c(C)nn3-c3ccccc3)c2C)c(OC)c1,26.9%,1.7%[59 µM],-1.3%,-19.1%,.,.
N#CCC(=O)N1CCN(C(c2ccccc2)c2ccccc2)CC1,42.8%,.,.,0.3%,.,.
COc1ccccc1NC(=O)COc1ccc(/C=N/NC(=O)CSCc2ccc(Cl)cc2)cc1,-6.6%,.,-6.0%,-15.6%,9.6%,39.8µM*
COc1ccc(SN=C2C(C)=CC(=O)C=C2C)cc1,?,15.8µM*,?,?,-6.0%,-10.6%
Cc1ccc(-c2nc(-c3cc4c([nH]c3=O)CC(C)(C)CC4=O)sc2C)cc1,9.3%,-1.2%[59 µM],3.1%,-6.8%,.,.
O=C(Nc1nnc(N2CCCCCC2)s1)Nc1ccccc1C(F)(F)F,13.0%,-11.0%[59 µM],0.0%,-9.1%,.,.
CC(=O)c1cccc(NC(=S)N2CCN(S(=O)(=O)c3ccccc3)CC2)c1,?,44.7µM*,-20.5%,-15.3%,.,-22.3%
COc1ccc(OCC(=O)NC2CCCCCCC2)cc1,41.1%,3.9%,3.0%,-1.4%,.,16.8%
Cc1ccccc1N1C(S)=C(C#N)C(=O)NC1c1cccs1 (stereo unspecified),26.4%,7.94µM*,?,-26.6%,.,5.9%
O=C(CCCn1c(=S)[nH]c2ccsc2c1=O)NC1CCCCC1,42.3%,.,-3.8%,-13.2%,.,-14.8%
CCc1sc(C(=O)Nc2nc(C)cs2)cc1C,35.8%,19.8%,-9.5%,1.4%,.,7.3%
CCCCN(CC)C(=S)Nc1ccc2nc(N3CCN(C)CC3)cc(C)c2c1,-1.3%[57 µM],39.8µM*,?,?,.,-11.9%
CCCC(=O)Nc1ccc2c(c1)nc1n2CCN(CCOC)C1,44.8%,25.1µM*,-0.5%,-9.8%,.,-13.4%
N#Cc1ccc2c(c1)C[C@]1(CCCCN3C(=O)c4ccccc4C3=O)Oc3c(c(=O)oc4ccc(F)cc34)C2O1,.,5.3%[2.33 µM],-35.6%[22.9 µM],.,.,8.6%
CCc1cccc(C)c1NC(=O)c1nc2ccccc2nc1N1CCCCC1,25.6%,0.8%[59 µM],-3.7%,-9.7%,.,.
CC(=O)N(/N=C/c1ccc(C)cc1)c1nc(CCl)cs1,22.3%,17.8µM*,4.4%,-5.6%,.,10.3%
Cc1ccsc1C1NC(=O)c2c(sc3c2CCN(C)C3)N1 (stereo unspecified),?,39.8µM*,-6.8%,?,.,4.8%
CCOCC(=O)Nc1cc(S(=O)(=O)N2CCOCC2)ccc1N1CCCCC1,?,7.08µM*,?,89.1µM*,.,11.2µM*
Cc1ccccc1NC(=O)c1c(NC(=O)c2ccncc2)sc2c1CCC(C(C)(C)C)C2 (stereo unspecified),17.7%,17.8µM*,-14.8%,?,.,.
Cc1ccc(Cl)cc1N1CCN(C(=O)c2ccc(C)c(-n3c(C)nc4cccnc43)c2)CC1,9.2%,-45.3%[59 µM],?,-30.0%,.,.
